Screening data deposited in PubChem by National Center for Advancing Translational Sciences (NCATS).
Six1-Eya2 inh: blocks human Six1 binding to Eya2; AlphaScreen GST-Six1/His-Eya2 binding, biochemical; active compounds read low; activity change, % (test concentration not listed); 360,000 compounds, 0.56% hits; AID 651725
Target sequence (O00167 whole entry, looked up): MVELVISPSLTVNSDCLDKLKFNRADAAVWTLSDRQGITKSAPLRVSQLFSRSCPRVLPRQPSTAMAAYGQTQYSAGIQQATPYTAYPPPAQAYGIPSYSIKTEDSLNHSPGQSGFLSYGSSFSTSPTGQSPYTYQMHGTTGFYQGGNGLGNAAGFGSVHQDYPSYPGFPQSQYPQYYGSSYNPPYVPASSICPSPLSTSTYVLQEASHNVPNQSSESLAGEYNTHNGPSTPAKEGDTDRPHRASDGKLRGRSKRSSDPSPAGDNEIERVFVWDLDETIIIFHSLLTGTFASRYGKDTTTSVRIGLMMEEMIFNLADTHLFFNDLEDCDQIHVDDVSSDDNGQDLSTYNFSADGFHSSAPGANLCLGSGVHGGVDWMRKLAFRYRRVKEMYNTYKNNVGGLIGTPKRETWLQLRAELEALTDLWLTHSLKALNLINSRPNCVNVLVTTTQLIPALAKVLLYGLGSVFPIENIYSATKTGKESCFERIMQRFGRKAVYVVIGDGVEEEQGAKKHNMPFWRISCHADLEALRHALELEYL
Target sequence (Q15475 whole entry, looked up): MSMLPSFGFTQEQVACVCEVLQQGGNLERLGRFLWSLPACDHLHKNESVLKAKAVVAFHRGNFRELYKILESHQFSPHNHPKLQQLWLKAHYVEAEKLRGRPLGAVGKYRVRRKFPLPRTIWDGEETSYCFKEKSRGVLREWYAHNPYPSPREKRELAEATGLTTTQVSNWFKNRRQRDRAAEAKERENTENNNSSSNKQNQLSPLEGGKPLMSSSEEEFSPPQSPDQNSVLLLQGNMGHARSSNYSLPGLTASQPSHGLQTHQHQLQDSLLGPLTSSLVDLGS
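GST-Six1 + His-Eya2 (5X stock: 250/500 nM); Tris pH 8.0, 300 mM NaCl, 0.05% BSA, 0.02% Tween 20; GSH donor/Ni acceptor beads; 1 h 37 °C dark; AlphaScreen readout.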
Mito fusion act: mitochondrial division inhibition or fusion activation | S. cerevisiae fusion-defective mutant growth rescue, CellTiterGlo 48 h | 320,000 compounds, 0.23% hits | Potency, µM (titrated, usually from 46.1 µM), most hits filed as activators; active = well fitted activation curve with a large enough effect; inconclusive = small, poorly fitted or top-dose-only effect; inactive = no such curve, though single readings can be large or run the other way; also: nearly all actives have a fitted effect of over 45% in size
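Compounds are tested for their ability to restore growth of mitochondrial fusion-defective yeast strains at non-permissive 37C in YPEG medium over 48 hours. Viability is quantified by luciferase luminescence.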
uPA surface inh: cell surface uPA generation inhibition. cell surface uPA generation assay, qHTS. Potency, µM (top dose mostly 38.3 µM), usual class: inhibitors. 330,000 compounds, 0.31% hits; active = well fitted inhibition curve with a large enough effect; inconclusive = small, poorly fitted or top-dose-only effect; inactive = no such curve, though single readings can be large or run the other way; tested in mouse RAW 264.7 cells; also: nearly all actives have a fitted effect of over 55% in size
CtBP-E1A inh: CtBP/E1A binding inhibition; AID 651724; 340,000 compounds, 0.49% hits; AlphaScreen GST-E1A/His-CtBP binding, 1536-well; active compounds read low; activity change, % (concentration not given with the values)
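In 5 uL wells, 23 nL compound meets equimolar GST-E1A and His-CtBP (5X stock 125 nM each) for 2 h, 37 °C. Beads (5X, 50 ug/mL) then 1 h, 37 °C, dark.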
MBNL1 CUG block: blocks human MBNL1 binding to CUG repeat RNA | 280,000 compounds, 0.036% hits | Potency, µM (highest dose often 57.5 µM), most hits filed as inhibitors | TR-FRET MBNL1-His/biotin-(CUG)12 binding, 665/545 ratio | AID 2675 | Q9NR56; active = well fitted inhibition curve with a large enough effect in the signal ratio, with a control signal flat, not every such curve was filed as active; inconclusive = small, poorly fitted or top-dose-only effect, or effect the other way, or a change in a side signal; inactive = no such curve, though single readings can be large or run the other way; the % refers to the signal ratio
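Compound titration spanned 92 nM–58 uM against the MBNL1-His/biotin-(CUG)12 complex. After 60 min at room temperature with 5 nM streptavidin-XL665 and 0.055 ng/ul terbium anti-His, ratiometric 665/545 nm emission (Ex 340 nm) normalized to controls.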
Of the large screens only hits and unclear results are named; the others gave an inactive call. This is a sample that favours compounds with a hit; in the whole collection about 1.1% have one here. Rule as the data show it, unless noted: active = activity change below about -65%; inconclusive = mostly about -30% to -63%; inactive = weaker than that.

CC1COc2ccccc2N1S(=O)(=O)c1ccc(Cl)cc1 (stereo not given)	CtBP-E1A inh -66.5
O=C(Cn1nc2ccccc2n1)N/N=C/c1cc([N+](=O)[O-])ccc1O	Six1-Eya2 inh inconclusive, MBNL1 CUG block inconclusive (no result: CtBP-E1A inh)
O=C(Nc1ccc2c(c1)OCCO2)c1ccccn1	uPA surface inh 3.55µM (no result: CtBP-E1A inh)
O=C(Cn1ncc(Cl)c(Cl)c1=O)N1CCN(Cc2ccccc2)CC1	uPA surface inh 11.2µM
O=C(Nc1ncccc1O)c1ccc2c(c1)OCCO2	none (no result: MBNL1 CUG block)
O=C(NCCCNCCCNC(=O)c1ccc(/C=N/O)nc1)c1ccc(/C=N/O)nc1	Six1-Eya2 inh -86.7 (no result: CtBP-E1A inh)
CC(C)(C)c1ccc(-n2ncc3c2CCCC3NC(=O)CN2CCCCC2=O)cc1 (stereo not given)	Mito fusion act 4.47µM
CN1CCN(c2ccccc2NC(=O)c2cc3c(s2)-c2ccccc2OC3)CC1	CtBP-E1A inh -79.1, MBNL1 CUG block inconclusive
Cc1ccc(C)c(N=Nc2ccc(O)c3ncccc23)c1	Six1-Eya2 inh inconclusive, uPA surface inh inconclusive, CtBP-E1A inh inconclusive
COc1ccc(-c2cc(C(=O)c3c(N)n(C)c(=O)n(C)c3=O)c3ccccc3n2)cc1	uPA surface inh 1.41µM (no result: CtBP-E1A inh)
COC(=O)[C@]12CCCCC=C1N(Cc1ccc3c(c1)OCO3)C(=O)[C@H](CC(=O)NCCCN1CCCC1=O)C2	none (no result: Mito fusion act, uPA surface inh, MBNL1 CUG block)
S=c1nc(-c2ccccn2)c(-c2ccccn2)n[nH]1	Six1-Eya2 inh -83.2, CtBP-E1A inh -88.8 (no result: Mito fusion act, uPA surface inh, MBNL1 CUG block)
NC(Cc1ccc(F)cc1)c1csc(Nc2ccc(C(F)(F)F)cn2)n1 (stereo not given)	none (no result: Mito fusion act, uPA surface inh, MBNL1 CUG block)
CC1(C(=O)NS(=O)(=O)c2cccc(F)c2)CCN1C(=O)CCC1CCCC1 (stereo not given)	none (no result: Mito fusion act, uPA surface inh, MBNL1 CUG block)
CCOC(=O)/C=C/C(=O)OCC(=O)N1CCN(C(=O)c2ccco2)CC1	uPA surface inh 7.94µM
O=C(NNC(=O)c1cc(S(=O)(=O)N2CCOCC2)c(Cl)cc1Cl)c1ccccc1F	Six1-Eya2 inh -65.7, CtBP-E1A inh -87.0 (no result: Mito fusion act, MBNL1 CUG block)
CCc1nc2c(OCCOC)cccn2c1N(C)C(=O)Nc1ccccc1OC	none (no result: Mito fusion act, uPA surface inh, MBNL1 CUG block)
Cc1ccc(S(=O)(=O)Cc2ccc(C(=O)N3CCN(c4cccc(C)c4C)CC3)o2)cc1	uPA surface inh 0.891µM
O=C1C(=C(c2ccccc2)c2ccccc2)Nc2ccccc21	Six1-Eya2 inh -70.3, CtBP-E1A inh inconclusive, MBNL1 CUG block inconclusive
COc1ccc(NC(=O)c2cc(C3CCCCN3S(=O)(=O)c3cccs3)on2)c(C)c1 (stereo not given)	none (no result: Mito fusion act, uPA surface inh, MBNL1 CUG block)
O=C(Cn1ncc(Cl)c(Cl)c1=O)N1CCOCC1	none
CN(C)CCCNC(=O)C(=O)Nc1ccc2c(c1)N(S(=O)(=O)c1cccs1)CCC2	none (no result: MBNL1 CUG block)
CCN(CC)CCn1c(=S)[nH]c2cc(C(=O)NCCc3ccc(OC)c(OC)c3)ccc2c1=O	none (no result: Mito fusion act, uPA surface inh, MBNL1 CUG block)
c1ccc(CNc2nc(-c3ccccn3)nc3ccccc23)cc1	Six1-Eya2 inh inconclusive, CtBP-E1A inh -76.8
O=c1c2ccccc2nc2c3ccccc3c(NCCO)nn12	Six1-Eya2 inh -69.1, CtBP-E1A inh -70.6
Cc1csc(N=Nc2ccc(N(C)C)cc2)[n+]1[O-]	Six1-Eya2 inh -77.4, CtBP-E1A inh inconclusive (no result: Mito fusion act, uPA surface inh, MBNL1 CUG block)
CC(=O)NC(c1ccc(C)cc1)c1cc(Cl)c2cccnc2c1O (stereo not given)	Six1-Eya2 inh inconclusive, CtBP-E1A inh -74.3
c1ccc(-c2ccccn2)nc1	none
Cc1cccc(C)c1NC(=S)N(CCN(C)C)C(C)c1ccccn1 (stereo not given)	Six1-Eya2 inh -82.9, CtBP-E1A inh -72.1
CN1CCN(c2ccccc2NC(=O)c2ccc([N+](=O)[O-])o2)CC1	uPA surface inh 4.47µM, MBNL1 CUG block inconclusive
COC(=O)C1CC2=C(CCC2=O)N(c2ccccc2)C1=O (stereo not given)	none (no result: Mito fusion act, MBNL1 CUG block)
CN(CCCNC(=O)c1ccc(/C=N/O)nc1)CCCN(C)Cc1ccccc1	Six1-Eya2 inh inconclusive, CtBP-E1A inh inconclusive
Fc1ccc(NC(=S)NCc2ccccc2Cl)cc1	none
Cc1ccccc1NC(=O)CSc1nc(-c2cccs2)nc2cc(=O)[nH]n12	none (no result: Six1-Eya2 inh, uPA surface inh, CtBP-E1A inh, MBNL1 CUG block)
